# Test results published in PubChem BioAssay (NCI).
# The panel holds about 79,000 compounds, 15% with a hit somewhere; the sample as a whole holds those more often. Unmarked numbers belong to inactive results. Activity calls are given as the source filed them. No stated cut-off is given here; in the data, active means growth inhibition above about 70%; inactive means the rest.
# Tests used:
# [1] = NCI Yeast Anticancer Drug Screen. Data for the rad50 strain (AID 155);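 further: 0% = growth of vehicle-only cultures of the same strain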; details: S. cerevisiae rad50 strain growth inhibition, active compounds read high
# Procedure, shortened: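 Growth of the mutant yeast was measured after compound exposure and referenced to vehicle-treated cultures.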
# [2] = NCI Yeast Anticancer Drug Screen. Data for the mec2-1 strain (AID 157); details: S. cerevisiae mec2-1 strain, active compounds read high
# Procedure, shortened: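 Compounds were applied to mec2-1 yeast cells. Their growth was then compared with that of vehicle-treated cultures to give growth inhibition.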
# [3] = NCI Yeast Anticancer Drug Screen. Data for the sgs1 mgt1 strain (AID 161);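 further: 0% = growth of cultures given vehicle only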; details: S. cerevisiae sgs1 mgt1 strain, active compounds read high
# Procedure, shortened: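 Compounds are added to genetically altered yeast, and growth is compared with cultures given vehicle alone to give percent inhibition.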
# [4] = NCI Yeast Anticancer Drug Screen. Data for the cln2 rad14 strain (AID 165);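 further: 0% = growth equal to vehicle treated cultures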; details: S. cerevisiae cln2 rad14 strain, active compounds read high
# Procedure, shortened: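 Strain: cln2 rad14 yeast, altered in cell cycle control and DNA damage repair. Read-out: growth inhibition vs vehicle.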
# [5] = NCI Yeast Anticancer Drug Screen. Data for the bub3 strain (AID 167); details: S. cerevisiae bub3 mutant strain, active compounds read high
# Procedure, shortened: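 Whole-cell yeast assay. The mutant strain was incubated with compounds, and growth inhibition was determined by comparison with vehicle-treated cells.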
# [6] = NCI Yeast Anticancer Drug Screen. Data for the mlh1 rad18 strain (AID 175); details: S. cerevisiae mlh1 rad18 strain growth inhibition, active compounds read high
# Procedure, shortened: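 A repair-deficient yeast strain is exposed to test compound, and growth is scored relative to vehicle-treated controls.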
# [7] = at 5.0 µM (retest, dose inferred, filed as 0.5)
# [8] = at 50.0 µM (retest, dose inferred, filed as 5.0)
Structure (SMILES),"growth inhibition [1, 7]","growth inhibition [1, 8]",growth inhibition ([1]; at 50.0 µM),"growth inhibition [2, 7]","growth inhibition [2, 8]",growth inhibition ([2]; at 50.0 µM),"growth inhibition [3, 7]","growth inhibition [3, 8]",growth inhibition ([3]; at 50.0 µM),"growth inhibition [4, 7]","growth inhibition [4, 8]",growth inhibition ([4]; at 50.0 µM),"growth inhibition [5, 7]","growth inhibition [5, 8]",growth inhibition ([5]; at 50.0 µM),"growth inhibition [6, 7]","growth inhibition [6, 8]",growth inhibition ([6]; at 50.0 µM)
CC(=O)[CH-]C(C)=O.CC(=O)[CH-]C(C)=O.[O-]c1ccccc1.[O-]c1ccccc1.[Ti+4],25%,25%,40.3%,20%,20%,0.3%,19%,19%,11.4%,21%,21%,15.2%,6%,6%,7.05%,-9%,-9%,16.9%
COc1cc(/C=C\[N+](=O)[O-])ccc1O,87% (active),99% (active),99.2% (active),53%,100% (active),99.6% (active),34%,99% (active),99.5% (active),21%,100% (active),99% (active),77% (active),99% (active),99% (active),51%,99% (active),99% (active)
CC(=O)OC1CC[C@@]2(C)C(=CC[C@@H]3[C@@H]2CC[C@]2(C)C(OC(C)=O)[C@H](n4ccnc4)C[C@@H]32)C1 (stereo not given in full),22%,84% (active),71.8% (active),8%,52%,62.8%,14%,78% (active),75.2% (active),9%,58%,69.9%,-43%,74% (active),77% (active),17%,56%,91.2% (active)
CCOP(=O)(OCC)C(O)c1ccccc1Cl (stereo not given),7%,4%,38.4%,7%,4%,-4.1%,3%,17%,9.15%,-5%,1%,35.5%,-5%,-6%,17.2%,7%,22%,2.9%
[C-]#[O+].[C-]#[O+].[Mo].[N-]=Nc1ccc([N+](=O)[O-])cc1.[c-]1[c-][c-][cH-][c-]1,-1%,69%,93.7% (active),-6%,55%,21.3%,2%,86% (active),84.9% (active),9%,26%,8.7%,-12%,71% (active),4.95%,2%,75% (active),79.3% (active)
ClCCN(CCCl)CCN1c2ccc3ccccc3c2Sc2ccc3ccccc3c21,-3%,2%,32.7%,0%,37%,16.5%,-13%,61%,85% (active),2%,1%,-19.2%,1%,79% (active),20.8%,-1%,53%,67.9%
ClCCN(CCCl)c1ccc(C2N(Cc3ccc(Cl)cc3)CCN2Cc2ccc(Cl)cc2)cc1,25%,86% (active),79.4% (active),44%,85% (active),60.5%,53%,94% (active),80.9% (active),13%,85% (active),46.9%,22%,71% (active),48%,76% (active),97% (active),79.5% (active)
O=c1oc2cc(O)ccc2c(O)c1C(c1ccc(/C=C/c2ccccc2)cc1)c1c(O)c2ccc(O)cc2oc1=O,43%,98% (active),89% (active),19%,99% (active),91.8% (active),-20%,97% (active),89.8% (active),14%,98% (active),90.7% (active),15%,42%,86% (active),8%,99% (active),92.5% (active)
CCOP(=S)(OCC)SSSP(=S)(OCC)OCC,6%,71% (active),1.6%,5%,62%,57.8%,7%,78% (active),15.7%,5%,20%,65.8%,2%,84% (active),70% (active),4%,49%,33.9%
O=[N+]([O-])/C=C/c1c(Cl)cccc1Cl,99% (active),99% (active),99.2% (active),100% (active),100% (active),99.2% (active),99% (active),99% (active),99.3% (active),99% (active),99% (active),98% (active),100% (active),99% (active),99.3% (active),99% (active),99% (active),99.2% (active)
